# According to ChEMBL document CHEMBL1961873, “Compounds: GSK PKIS; Assays: Nanosyn kinase panel” (2012):
# Tests used:
# [1] = molecular target: Sphingosine kinase 1 (Homo sapiens) (UniProt Q9NYA1); details: at 1 µM;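 further: mean SPHK1 inhibition value reported from the GSK PKIS kinase panel screen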
# [2] = molecular target: T1, Sphingosine kinase 2 (Homo sapiens) (UniProt Q9NRA0); details: at 0.1 µM
# T1 sequence (whole entry): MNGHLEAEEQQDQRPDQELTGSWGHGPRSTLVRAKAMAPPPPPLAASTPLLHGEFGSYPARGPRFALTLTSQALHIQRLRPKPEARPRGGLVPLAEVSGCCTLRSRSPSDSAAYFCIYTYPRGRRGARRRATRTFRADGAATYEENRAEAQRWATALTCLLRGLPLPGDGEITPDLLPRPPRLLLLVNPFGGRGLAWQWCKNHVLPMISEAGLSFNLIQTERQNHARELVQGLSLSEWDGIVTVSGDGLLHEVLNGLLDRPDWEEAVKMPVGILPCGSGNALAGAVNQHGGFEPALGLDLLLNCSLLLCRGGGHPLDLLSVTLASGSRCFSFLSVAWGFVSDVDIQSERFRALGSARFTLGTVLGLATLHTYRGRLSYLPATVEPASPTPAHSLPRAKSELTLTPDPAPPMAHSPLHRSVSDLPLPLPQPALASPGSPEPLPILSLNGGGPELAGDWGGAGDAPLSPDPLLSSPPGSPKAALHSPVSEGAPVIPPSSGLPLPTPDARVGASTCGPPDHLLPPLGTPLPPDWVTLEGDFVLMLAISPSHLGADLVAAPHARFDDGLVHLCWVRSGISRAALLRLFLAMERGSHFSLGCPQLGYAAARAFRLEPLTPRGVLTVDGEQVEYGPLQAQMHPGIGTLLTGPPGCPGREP
# [3] = molecular target: T1, Sphingosine kinase 2 (Homo sapiens); details: at 1 µM
# [4] = molecular target: Casein kinase II subunit alpha (Homo sapiens) (UniProt P68400); details: at 0.1 µM
# Chain of Casein kinase II subunit alpha (Homo sapiens) (P68400 whole entry, looked up): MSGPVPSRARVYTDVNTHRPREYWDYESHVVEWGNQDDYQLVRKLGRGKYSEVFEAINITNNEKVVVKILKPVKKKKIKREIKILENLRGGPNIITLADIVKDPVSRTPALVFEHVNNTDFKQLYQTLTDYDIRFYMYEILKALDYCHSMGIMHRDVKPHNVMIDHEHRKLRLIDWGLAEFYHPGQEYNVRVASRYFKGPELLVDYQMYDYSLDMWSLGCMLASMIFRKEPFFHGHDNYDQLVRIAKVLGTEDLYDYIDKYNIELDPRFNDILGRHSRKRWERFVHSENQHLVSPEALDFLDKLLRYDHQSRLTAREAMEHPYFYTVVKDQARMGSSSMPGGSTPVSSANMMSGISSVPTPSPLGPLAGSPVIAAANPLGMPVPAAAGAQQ
# [5] = molecular target: Casein kinase II subunit alpha (Homo sapiens) (UniProt P68400); details: at 1 µM
# [6] = molecular target: T2, Inhibitor of nuclear factor kappa-B kinase subunit alpha (Homo sapiens) (UniProt O15111); details: at 0.1 µM
# T2 sequence (whole entry): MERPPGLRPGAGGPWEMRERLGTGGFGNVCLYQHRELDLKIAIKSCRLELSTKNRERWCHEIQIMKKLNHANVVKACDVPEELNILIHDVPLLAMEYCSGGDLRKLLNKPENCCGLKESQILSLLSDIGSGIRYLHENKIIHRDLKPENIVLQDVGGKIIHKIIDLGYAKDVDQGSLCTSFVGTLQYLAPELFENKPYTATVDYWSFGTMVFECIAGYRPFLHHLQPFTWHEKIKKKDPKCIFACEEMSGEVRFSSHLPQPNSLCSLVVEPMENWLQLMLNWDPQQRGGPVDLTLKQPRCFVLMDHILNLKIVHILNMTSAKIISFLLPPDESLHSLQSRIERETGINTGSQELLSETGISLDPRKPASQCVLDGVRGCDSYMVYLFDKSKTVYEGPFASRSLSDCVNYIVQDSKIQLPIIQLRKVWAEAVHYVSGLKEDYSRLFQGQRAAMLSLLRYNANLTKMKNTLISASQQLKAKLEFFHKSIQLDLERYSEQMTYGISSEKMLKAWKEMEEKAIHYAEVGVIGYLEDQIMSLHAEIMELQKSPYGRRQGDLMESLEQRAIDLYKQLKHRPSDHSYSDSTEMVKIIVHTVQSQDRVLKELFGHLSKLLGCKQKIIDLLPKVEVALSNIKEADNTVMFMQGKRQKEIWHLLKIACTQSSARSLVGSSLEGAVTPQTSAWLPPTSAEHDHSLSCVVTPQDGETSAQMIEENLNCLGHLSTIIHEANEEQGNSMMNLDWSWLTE
# [7] = molecular target: T2, Inhibitor of nuclear factor kappa-B kinase subunit alpha (Homo sapiens); details: at 1 µM
# [8] = molecular target: T3, Inhibitor of nuclear factor kappa-B kinase subunit beta (Homo sapiens) (UniProt O14920); details: at 0.1 µM
# T3 sequence (whole entry): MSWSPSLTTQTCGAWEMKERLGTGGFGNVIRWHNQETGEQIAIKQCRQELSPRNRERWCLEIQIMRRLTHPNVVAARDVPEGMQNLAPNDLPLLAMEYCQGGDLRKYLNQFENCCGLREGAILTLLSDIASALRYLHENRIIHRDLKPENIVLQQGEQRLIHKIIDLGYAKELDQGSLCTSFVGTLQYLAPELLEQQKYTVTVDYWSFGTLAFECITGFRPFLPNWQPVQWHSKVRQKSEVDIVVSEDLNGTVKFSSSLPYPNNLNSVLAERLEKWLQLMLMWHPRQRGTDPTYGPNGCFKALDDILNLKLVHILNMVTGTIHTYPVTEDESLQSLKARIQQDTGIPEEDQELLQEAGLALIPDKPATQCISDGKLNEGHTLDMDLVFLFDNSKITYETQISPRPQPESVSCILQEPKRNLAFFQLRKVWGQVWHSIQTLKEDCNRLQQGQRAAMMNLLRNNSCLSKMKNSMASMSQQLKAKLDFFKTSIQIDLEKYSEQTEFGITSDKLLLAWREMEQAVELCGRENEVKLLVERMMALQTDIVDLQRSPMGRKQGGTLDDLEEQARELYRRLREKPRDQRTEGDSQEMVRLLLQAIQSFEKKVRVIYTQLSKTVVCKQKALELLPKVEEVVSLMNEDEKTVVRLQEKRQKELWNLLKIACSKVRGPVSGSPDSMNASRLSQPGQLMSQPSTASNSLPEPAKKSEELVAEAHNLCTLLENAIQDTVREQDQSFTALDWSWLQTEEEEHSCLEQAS
# [9] = molecular target: T3, Inhibitor of nuclear factor kappa-B kinase subunit beta (Homo sapiens); details: at 1 µM
# [10] = molecular target: T4, Inhibitor of nuclear factor kappa-B kinase subunit epsilon (Homo sapiens) (UniProt Q14164); details: at 0.1 µM
# T4 sequence (whole entry): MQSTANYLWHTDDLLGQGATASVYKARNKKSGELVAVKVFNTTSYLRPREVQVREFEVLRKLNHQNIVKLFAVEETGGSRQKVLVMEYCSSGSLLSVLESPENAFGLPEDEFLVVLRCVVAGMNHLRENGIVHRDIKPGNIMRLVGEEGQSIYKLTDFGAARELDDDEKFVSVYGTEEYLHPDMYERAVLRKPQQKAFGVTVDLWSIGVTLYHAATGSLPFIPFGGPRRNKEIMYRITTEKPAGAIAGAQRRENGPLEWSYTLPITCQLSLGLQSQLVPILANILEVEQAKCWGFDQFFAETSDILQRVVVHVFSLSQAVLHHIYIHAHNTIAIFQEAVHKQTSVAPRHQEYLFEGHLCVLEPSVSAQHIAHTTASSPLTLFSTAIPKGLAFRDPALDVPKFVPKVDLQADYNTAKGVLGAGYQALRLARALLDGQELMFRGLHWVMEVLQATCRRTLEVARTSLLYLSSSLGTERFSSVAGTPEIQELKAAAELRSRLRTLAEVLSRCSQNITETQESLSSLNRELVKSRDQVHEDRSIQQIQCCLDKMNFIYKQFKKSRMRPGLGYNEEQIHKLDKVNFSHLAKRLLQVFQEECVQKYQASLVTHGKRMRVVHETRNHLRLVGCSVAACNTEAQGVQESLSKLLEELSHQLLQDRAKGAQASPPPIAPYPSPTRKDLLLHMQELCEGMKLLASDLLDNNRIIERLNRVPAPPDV
# [11] = molecular target: T4, Inhibitor of nuclear factor kappa-B kinase subunit epsilon (Homo sapiens); details: at 1 µM
# [12] = molecular target: T5, Serine/threonine-protein kinase Nek1 (Homo sapiens) (UniProt Q96PY6); details: at 0.1 µM
# T5 sequence (whole entry): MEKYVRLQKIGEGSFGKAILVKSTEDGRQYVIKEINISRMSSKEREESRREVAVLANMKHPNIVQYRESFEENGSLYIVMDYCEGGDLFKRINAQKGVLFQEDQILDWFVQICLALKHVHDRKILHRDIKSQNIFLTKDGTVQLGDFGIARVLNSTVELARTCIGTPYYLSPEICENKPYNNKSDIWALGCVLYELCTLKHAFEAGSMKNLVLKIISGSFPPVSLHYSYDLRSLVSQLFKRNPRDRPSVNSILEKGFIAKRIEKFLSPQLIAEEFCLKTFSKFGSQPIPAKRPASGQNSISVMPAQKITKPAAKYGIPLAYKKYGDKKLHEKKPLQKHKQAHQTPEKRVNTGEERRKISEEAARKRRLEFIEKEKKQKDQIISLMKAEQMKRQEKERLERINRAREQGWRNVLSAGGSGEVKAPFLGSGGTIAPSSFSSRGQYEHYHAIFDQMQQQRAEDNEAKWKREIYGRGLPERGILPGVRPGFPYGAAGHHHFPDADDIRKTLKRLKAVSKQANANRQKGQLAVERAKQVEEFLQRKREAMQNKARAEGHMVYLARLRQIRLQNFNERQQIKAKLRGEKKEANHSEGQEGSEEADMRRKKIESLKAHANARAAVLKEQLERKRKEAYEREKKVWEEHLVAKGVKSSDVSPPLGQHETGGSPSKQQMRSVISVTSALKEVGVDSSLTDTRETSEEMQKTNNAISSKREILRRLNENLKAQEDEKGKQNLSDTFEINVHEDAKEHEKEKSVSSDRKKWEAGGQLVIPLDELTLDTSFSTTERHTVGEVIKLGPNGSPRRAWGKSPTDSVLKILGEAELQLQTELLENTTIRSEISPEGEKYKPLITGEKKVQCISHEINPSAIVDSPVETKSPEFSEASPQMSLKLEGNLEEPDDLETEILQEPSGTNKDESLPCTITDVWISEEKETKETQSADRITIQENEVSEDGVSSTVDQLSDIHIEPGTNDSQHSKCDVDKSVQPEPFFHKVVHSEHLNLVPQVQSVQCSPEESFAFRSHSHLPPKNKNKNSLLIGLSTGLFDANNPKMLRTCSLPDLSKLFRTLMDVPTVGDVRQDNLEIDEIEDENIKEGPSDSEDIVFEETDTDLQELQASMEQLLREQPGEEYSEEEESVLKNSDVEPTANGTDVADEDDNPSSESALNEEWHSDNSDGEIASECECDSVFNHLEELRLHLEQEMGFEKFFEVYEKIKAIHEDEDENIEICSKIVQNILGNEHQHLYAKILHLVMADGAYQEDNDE
# [13] = molecular target: T5, Serine/threonine-protein kinase Nek1 (Homo sapiens); details: at 1 µM
# [14] = molecular target: T6, Serine/threonine-protein kinase Nek2 (Homo sapiens) (UniProt P51955); details: at 0.1 µM
# T6 sequence (whole entry): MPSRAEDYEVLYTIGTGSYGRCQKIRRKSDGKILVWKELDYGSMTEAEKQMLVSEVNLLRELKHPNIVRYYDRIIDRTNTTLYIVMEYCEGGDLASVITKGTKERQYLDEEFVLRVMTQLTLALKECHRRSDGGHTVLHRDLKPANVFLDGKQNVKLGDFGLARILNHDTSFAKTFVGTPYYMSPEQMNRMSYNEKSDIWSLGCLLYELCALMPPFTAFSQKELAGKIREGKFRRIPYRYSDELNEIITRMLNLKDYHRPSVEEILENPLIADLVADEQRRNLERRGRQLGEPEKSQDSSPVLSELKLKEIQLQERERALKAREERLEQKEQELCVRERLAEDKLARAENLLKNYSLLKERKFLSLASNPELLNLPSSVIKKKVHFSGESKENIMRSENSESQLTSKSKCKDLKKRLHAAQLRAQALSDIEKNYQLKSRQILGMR
# [15] = molecular target: T6, Serine/threonine-protein kinase Nek2 (Homo sapiens); details: at 1 µM
# [16] = molecular target: Serine/threonine-protein kinase Nek6 (Homo sapiens) (UniProt Q9HC98); details: at 0.1 µM
# Chain of Serine/threonine-protein kinase Nek6 (Homo sapiens) (Q9HC98 whole entry): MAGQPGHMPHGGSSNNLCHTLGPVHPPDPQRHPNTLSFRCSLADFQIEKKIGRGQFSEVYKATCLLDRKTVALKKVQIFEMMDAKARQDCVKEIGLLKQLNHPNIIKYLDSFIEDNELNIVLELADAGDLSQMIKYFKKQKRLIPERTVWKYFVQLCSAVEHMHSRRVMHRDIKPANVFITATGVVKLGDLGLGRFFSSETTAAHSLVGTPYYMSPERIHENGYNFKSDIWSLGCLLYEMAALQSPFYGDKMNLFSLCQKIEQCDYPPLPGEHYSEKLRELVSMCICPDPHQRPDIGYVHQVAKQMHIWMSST
# [17] = molecular target: Serine/threonine-protein kinase Nek6 (Homo sapiens) (UniProt Q9HC98); details: at 1 µM
# [18] = molecular target: Serine/threonine-protein kinase Nek7 (Homo sapiens) (UniProt Q8TDX7); details: at 0.1 µM
# Chain of Serine/threonine-protein kinase Nek7 (Homo sapiens) (Q8TDX7 whole entry, looked up): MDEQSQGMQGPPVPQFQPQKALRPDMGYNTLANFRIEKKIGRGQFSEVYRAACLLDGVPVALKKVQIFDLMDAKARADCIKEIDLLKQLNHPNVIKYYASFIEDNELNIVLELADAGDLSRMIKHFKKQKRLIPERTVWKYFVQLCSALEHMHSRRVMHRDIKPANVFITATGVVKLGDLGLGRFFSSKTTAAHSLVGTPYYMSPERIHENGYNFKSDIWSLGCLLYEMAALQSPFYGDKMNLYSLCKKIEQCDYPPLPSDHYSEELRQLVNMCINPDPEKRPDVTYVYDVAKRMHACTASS
# [19] = molecular target: Serine/threonine-protein kinase Nek7 (Homo sapiens) (UniProt Q8TDX7); details: at 1 µM
# [20] = molecular target: T7, Serine/threonine-protein kinase Nek9 (Homo sapiens) (UniProt Q8TD19); details: at 0.1 µM;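 further: reported value is the mean percent inhibition of NEK9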
# T7 sequence (whole entry): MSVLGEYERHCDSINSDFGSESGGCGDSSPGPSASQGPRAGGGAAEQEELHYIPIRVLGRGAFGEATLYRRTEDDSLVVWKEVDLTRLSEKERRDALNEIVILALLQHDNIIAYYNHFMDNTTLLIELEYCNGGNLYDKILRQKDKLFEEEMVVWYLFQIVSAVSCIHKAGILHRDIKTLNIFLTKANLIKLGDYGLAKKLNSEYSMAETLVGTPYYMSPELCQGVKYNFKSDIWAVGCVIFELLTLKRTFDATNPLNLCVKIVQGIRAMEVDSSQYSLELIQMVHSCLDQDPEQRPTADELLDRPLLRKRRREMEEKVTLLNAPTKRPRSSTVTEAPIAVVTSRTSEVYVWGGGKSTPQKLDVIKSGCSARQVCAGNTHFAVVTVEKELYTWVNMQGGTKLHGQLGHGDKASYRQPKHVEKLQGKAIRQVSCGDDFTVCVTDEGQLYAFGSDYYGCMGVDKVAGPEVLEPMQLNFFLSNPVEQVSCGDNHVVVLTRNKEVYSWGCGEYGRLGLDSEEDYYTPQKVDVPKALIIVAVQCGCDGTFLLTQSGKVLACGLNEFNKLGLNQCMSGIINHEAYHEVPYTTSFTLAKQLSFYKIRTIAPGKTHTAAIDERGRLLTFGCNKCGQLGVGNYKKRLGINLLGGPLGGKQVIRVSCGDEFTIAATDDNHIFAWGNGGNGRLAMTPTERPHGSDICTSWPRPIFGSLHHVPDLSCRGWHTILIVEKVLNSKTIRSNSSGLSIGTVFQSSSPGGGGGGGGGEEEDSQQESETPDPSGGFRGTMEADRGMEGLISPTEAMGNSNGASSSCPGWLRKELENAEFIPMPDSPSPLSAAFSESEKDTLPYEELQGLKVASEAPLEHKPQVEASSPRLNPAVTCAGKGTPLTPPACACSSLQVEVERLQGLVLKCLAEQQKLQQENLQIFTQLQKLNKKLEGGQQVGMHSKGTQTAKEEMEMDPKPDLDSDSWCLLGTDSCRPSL
# Chain of Sphingosine kinase 1 (Homo sapiens) (Q9NYA1 whole entry): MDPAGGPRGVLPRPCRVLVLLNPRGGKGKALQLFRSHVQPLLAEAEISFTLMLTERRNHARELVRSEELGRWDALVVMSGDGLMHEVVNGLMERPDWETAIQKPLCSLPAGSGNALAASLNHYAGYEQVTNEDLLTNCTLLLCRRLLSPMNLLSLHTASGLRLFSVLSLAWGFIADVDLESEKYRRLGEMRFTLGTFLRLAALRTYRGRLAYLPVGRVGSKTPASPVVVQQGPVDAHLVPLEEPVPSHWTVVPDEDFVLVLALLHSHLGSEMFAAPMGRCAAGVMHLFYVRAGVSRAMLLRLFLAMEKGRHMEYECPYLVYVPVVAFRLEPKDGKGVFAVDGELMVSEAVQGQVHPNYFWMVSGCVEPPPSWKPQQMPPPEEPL
smiles,measurement,setting,value
NC(=O)c1cccc(Nc2nccc(Nc3cccc4[nH]ncc34)n2)c1,inhibition,[1],-1.98%
same,inhibition,[2],-0.9%
same,inhibition,[3],0.58%
same,inhibition,[4],-0.25%
same,inhibition,[5],3.56%
same,inhibition,[6],7.29%
same,inhibition,[7],41%
same,inhibition,[8],-0.17%
same,inhibition,[9],17.4%
same,inhibition,[10],-3.38%
same,inhibition,[11],21.4%
same,inhibition,[12],0.79%
same,inhibition,[13],8.86%
same,inhibition,[14],-3.63%
same,inhibition,[15],-1.96%
same,inhibition,[16],-4.36%
same,inhibition,[17],-2.96%
same,inhibition,[18],-1.67%
same,inhibition,[19],-3.47%
same,inhibition,[20],-0.63%
